Experimental data as given in the supplement of paper PMC11732987, “Enantioselective OTUD7B fragment discovery through chemoproteomics screening and high-throughput optimisation” (Communications Chemistry, 2025).

Experiments:
Experiment in all cases: log2 ratio of Biotin-Ahx-Ub-VS probe labelling (fragment/DMSO); higher = less target engagement (more negative = stronger competition), active = hit call of the paper (q ≤ 0.05, log2 ratio ≤ -1)
Conditions in all cases: compound concentration: 200 uM; treatment time: 3 h
USP42 = biological target: T1, USP42 (UniProt Q9H9J4)
T1 sequence (whole entry): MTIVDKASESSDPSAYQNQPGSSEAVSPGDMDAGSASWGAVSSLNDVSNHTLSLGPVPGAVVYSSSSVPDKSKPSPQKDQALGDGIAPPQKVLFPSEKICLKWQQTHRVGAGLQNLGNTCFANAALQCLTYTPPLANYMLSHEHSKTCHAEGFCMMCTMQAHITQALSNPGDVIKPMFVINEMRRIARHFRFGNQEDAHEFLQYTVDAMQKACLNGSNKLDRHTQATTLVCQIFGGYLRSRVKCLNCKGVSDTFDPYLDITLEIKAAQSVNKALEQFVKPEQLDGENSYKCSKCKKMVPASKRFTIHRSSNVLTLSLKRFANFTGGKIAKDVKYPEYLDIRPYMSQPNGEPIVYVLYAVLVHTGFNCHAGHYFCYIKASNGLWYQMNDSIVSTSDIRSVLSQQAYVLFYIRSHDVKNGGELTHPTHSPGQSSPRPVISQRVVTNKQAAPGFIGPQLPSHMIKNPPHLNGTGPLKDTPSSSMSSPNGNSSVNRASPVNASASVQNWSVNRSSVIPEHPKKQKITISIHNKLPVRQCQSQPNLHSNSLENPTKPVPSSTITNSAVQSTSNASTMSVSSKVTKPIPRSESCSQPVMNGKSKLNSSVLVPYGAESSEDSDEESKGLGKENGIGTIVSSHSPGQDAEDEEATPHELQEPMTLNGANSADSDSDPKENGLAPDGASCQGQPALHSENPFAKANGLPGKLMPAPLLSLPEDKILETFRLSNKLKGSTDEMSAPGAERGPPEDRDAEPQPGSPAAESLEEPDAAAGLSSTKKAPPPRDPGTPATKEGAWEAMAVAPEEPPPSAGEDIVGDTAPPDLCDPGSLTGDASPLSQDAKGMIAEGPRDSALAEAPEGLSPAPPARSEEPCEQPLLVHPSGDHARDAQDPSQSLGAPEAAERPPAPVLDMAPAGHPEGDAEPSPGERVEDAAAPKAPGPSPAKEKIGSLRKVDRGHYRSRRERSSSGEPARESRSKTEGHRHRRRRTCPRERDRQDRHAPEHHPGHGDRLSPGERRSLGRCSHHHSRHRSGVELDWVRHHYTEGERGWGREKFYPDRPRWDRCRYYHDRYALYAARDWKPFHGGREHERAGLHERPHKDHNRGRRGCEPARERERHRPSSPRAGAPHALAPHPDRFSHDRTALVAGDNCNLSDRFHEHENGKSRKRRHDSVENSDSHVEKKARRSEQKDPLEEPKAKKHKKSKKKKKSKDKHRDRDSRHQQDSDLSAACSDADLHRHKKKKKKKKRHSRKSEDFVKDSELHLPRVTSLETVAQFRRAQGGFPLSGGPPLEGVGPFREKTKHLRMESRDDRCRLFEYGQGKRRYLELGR
Method in brief: (§1)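 Labelled DUBs from HEK293T lysate were NeutrAvidin-enriched, digested with LysC and trypsin, and run by diaPASEF LC-MS/MS. Before that, each 495 µg sample in Tris/CHAPS/IGEPAL buffer with protease inhibitors was treated in triplicate with fragment at 200 µM or vehicle for 3 h, then with Biotin-Ahx-Ub-VS at 0.5 µM final for 1 h. Values are average log2 ratios of fragment over vehicle by unpaired t-test, based on global-median-normalised Spectronaut label-free quantities from proteins with ≥2 unique peptides.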

USP46 = USP46 (UniProt P62068)
Chain of USP46 (P62068 whole entry): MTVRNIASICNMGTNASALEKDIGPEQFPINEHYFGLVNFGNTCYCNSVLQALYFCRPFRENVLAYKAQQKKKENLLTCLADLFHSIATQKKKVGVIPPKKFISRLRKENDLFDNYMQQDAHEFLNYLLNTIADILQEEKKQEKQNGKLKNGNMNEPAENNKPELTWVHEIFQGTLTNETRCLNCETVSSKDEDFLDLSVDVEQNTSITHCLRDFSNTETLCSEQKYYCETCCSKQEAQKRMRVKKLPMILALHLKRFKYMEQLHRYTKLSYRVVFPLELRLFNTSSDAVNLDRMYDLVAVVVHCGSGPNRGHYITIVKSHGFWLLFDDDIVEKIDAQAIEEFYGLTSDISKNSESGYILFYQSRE
Method in brief: as §1

USP47 = biological target: T2, USP47 (UniProt Q96K76)
T2 sequence (whole entry): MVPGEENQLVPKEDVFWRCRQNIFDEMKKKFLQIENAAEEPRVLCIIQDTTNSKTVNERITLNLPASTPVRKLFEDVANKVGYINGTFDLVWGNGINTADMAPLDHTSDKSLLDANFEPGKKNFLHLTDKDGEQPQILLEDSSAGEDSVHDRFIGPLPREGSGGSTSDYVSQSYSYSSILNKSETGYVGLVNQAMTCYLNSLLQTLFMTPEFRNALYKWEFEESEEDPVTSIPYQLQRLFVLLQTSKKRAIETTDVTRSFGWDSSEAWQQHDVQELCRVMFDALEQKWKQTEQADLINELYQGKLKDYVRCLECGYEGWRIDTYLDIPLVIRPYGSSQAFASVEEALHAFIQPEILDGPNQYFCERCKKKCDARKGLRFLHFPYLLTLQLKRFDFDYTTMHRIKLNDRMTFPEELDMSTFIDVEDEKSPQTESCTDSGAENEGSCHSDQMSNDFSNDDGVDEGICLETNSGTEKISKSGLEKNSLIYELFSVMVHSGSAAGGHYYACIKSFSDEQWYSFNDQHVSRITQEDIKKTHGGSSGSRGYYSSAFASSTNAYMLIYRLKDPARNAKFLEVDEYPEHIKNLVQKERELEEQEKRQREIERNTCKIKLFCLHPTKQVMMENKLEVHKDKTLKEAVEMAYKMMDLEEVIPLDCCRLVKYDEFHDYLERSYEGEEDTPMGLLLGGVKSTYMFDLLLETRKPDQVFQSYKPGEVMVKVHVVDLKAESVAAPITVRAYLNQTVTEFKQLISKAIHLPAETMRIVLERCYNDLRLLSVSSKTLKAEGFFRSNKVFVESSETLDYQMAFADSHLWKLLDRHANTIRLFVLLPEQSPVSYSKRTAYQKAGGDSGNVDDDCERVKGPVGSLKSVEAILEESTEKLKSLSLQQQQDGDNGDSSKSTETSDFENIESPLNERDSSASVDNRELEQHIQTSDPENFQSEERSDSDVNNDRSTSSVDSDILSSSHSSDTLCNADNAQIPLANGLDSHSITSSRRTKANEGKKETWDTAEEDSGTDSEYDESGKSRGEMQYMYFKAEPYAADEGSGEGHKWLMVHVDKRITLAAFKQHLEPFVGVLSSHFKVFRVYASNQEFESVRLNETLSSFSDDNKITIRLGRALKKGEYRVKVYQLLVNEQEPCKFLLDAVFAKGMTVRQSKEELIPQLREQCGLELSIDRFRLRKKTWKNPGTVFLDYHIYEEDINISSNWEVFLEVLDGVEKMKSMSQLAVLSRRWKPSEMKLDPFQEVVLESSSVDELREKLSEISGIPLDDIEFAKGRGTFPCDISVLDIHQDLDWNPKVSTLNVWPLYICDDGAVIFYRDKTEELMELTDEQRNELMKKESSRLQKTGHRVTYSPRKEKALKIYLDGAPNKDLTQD
Method in brief: as §1

USP48 = biological target: T3, USP48 (UniProt Q86UV5)
T3 sequence (whole entry): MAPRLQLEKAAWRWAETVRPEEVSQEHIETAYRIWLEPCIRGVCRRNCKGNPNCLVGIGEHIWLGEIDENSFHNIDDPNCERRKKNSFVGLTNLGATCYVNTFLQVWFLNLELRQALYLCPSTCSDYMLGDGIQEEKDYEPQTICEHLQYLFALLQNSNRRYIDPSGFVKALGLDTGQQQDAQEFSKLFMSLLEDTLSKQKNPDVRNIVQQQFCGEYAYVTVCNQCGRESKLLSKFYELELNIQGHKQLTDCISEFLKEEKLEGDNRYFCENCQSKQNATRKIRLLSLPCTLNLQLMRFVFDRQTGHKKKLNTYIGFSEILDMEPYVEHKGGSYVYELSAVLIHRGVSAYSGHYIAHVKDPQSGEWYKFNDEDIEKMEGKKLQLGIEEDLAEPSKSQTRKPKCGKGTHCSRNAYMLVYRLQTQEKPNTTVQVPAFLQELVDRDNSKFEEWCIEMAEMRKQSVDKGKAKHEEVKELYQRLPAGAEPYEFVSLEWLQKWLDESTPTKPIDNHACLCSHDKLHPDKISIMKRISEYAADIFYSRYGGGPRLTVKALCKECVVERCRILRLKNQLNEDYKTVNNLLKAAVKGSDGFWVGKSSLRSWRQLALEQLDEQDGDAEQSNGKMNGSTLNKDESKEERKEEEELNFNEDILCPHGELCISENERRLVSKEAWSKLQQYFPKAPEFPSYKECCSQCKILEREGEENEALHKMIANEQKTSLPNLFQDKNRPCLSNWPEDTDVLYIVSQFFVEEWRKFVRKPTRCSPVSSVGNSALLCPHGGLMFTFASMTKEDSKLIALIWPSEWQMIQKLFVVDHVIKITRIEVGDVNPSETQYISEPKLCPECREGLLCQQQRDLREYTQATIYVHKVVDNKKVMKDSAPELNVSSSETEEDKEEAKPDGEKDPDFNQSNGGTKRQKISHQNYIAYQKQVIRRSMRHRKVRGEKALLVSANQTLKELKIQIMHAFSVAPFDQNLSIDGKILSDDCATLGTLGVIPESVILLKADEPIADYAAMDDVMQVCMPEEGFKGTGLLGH
Method in brief: as §1

USP5 = biological target: T4, USP5 (UniProt P45974)
T4 sequence (whole entry): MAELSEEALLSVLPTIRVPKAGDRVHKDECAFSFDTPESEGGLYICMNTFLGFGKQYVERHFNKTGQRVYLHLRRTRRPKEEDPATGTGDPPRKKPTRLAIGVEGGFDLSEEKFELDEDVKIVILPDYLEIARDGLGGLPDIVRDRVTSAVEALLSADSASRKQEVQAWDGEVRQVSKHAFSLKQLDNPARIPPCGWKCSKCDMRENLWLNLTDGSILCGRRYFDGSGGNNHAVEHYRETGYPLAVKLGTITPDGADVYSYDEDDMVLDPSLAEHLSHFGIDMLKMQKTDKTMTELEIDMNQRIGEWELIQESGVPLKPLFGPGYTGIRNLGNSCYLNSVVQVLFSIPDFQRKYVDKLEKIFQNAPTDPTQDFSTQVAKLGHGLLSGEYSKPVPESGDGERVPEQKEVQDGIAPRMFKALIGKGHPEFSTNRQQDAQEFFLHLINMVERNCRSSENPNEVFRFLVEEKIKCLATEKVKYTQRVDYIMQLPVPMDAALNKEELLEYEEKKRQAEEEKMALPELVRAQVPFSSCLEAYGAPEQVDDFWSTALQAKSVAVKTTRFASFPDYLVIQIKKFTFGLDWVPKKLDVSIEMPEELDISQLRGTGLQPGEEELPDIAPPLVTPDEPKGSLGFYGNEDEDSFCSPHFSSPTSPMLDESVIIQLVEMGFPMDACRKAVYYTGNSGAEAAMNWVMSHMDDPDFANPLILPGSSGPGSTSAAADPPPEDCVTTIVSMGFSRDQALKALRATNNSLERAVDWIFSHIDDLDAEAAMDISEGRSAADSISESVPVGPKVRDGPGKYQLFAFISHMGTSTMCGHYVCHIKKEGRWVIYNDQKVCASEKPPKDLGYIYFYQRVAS
Method in brief: as §1

USP54 = USP54 (UniProt Q70EL1)
Chain of USP54 (Q70EL1 whole entry): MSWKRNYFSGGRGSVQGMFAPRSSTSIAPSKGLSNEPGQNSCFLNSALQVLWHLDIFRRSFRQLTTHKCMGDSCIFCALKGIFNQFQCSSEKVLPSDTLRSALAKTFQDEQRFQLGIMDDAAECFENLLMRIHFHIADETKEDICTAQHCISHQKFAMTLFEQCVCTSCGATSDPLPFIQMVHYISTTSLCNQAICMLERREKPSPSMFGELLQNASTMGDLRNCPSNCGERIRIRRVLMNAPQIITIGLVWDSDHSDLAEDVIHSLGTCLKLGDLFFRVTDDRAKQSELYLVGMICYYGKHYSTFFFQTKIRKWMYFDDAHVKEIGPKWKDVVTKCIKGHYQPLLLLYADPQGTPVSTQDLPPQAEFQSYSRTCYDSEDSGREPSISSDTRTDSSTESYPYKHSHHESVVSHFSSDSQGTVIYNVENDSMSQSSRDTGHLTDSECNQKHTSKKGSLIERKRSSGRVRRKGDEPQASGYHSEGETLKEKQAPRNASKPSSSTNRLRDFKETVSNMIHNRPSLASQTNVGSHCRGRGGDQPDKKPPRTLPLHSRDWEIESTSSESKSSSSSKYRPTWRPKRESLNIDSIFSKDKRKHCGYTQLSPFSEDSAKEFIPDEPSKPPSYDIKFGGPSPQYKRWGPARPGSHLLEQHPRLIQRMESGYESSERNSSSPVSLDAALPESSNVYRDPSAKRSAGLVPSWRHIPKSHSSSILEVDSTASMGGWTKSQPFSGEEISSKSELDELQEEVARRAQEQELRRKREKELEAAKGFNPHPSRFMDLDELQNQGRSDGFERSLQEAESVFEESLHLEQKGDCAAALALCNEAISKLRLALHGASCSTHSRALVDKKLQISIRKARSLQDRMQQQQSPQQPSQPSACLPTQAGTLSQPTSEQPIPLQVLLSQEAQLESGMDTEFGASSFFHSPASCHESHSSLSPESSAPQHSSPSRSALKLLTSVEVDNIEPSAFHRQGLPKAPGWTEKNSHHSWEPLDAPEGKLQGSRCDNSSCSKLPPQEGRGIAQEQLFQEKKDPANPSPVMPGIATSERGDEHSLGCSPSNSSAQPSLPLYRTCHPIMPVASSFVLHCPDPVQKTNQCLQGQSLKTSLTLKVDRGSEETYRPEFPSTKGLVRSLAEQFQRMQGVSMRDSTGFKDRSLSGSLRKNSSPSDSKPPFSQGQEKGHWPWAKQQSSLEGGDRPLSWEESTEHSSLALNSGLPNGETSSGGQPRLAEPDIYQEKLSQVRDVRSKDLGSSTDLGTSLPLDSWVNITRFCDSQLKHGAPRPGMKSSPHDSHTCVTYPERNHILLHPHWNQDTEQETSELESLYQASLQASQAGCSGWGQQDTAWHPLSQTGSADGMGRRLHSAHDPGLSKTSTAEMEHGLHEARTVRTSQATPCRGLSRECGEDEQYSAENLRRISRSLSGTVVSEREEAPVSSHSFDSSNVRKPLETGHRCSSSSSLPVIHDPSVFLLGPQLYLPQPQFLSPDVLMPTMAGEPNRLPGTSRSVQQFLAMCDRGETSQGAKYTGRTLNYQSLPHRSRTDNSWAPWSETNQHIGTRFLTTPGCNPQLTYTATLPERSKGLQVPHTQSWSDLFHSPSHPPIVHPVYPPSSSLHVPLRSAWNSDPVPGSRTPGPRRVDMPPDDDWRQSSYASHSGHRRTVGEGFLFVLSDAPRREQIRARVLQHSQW
Method in brief: as §1

USP7 = USP7 (UniProt Q93009)
Chain of USP7 (Q93009 whole entry, looked up): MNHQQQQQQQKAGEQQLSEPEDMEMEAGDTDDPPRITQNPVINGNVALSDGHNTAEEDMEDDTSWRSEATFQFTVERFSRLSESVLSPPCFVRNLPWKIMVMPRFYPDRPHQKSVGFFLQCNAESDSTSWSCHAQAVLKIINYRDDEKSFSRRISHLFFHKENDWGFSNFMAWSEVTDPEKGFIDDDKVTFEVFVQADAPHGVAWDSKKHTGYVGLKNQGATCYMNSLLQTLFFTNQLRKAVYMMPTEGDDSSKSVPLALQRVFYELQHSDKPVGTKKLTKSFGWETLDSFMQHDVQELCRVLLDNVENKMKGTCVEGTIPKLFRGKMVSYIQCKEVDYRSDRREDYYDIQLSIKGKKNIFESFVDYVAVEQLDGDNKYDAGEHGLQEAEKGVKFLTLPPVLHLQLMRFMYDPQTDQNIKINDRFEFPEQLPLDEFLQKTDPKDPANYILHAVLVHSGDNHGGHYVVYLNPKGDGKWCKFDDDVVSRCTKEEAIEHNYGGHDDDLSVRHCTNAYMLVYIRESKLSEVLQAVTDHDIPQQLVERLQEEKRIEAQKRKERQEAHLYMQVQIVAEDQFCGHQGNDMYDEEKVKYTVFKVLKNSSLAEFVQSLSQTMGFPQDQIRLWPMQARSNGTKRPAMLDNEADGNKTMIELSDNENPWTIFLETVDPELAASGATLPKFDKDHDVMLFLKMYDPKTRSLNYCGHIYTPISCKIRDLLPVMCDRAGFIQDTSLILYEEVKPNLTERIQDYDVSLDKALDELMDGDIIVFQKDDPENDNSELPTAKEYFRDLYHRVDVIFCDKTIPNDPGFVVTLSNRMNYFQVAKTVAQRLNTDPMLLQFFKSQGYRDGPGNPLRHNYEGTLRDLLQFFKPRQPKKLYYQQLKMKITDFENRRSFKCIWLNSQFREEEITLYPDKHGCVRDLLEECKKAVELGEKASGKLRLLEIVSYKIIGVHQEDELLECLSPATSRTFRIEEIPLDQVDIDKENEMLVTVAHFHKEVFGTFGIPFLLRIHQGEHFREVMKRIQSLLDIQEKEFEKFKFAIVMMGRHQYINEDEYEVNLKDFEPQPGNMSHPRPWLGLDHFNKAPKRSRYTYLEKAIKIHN
Method in brief: as §1

USP8 = biological target: T5, USP8 (UniProt P40818)
T5 sequence (whole entry): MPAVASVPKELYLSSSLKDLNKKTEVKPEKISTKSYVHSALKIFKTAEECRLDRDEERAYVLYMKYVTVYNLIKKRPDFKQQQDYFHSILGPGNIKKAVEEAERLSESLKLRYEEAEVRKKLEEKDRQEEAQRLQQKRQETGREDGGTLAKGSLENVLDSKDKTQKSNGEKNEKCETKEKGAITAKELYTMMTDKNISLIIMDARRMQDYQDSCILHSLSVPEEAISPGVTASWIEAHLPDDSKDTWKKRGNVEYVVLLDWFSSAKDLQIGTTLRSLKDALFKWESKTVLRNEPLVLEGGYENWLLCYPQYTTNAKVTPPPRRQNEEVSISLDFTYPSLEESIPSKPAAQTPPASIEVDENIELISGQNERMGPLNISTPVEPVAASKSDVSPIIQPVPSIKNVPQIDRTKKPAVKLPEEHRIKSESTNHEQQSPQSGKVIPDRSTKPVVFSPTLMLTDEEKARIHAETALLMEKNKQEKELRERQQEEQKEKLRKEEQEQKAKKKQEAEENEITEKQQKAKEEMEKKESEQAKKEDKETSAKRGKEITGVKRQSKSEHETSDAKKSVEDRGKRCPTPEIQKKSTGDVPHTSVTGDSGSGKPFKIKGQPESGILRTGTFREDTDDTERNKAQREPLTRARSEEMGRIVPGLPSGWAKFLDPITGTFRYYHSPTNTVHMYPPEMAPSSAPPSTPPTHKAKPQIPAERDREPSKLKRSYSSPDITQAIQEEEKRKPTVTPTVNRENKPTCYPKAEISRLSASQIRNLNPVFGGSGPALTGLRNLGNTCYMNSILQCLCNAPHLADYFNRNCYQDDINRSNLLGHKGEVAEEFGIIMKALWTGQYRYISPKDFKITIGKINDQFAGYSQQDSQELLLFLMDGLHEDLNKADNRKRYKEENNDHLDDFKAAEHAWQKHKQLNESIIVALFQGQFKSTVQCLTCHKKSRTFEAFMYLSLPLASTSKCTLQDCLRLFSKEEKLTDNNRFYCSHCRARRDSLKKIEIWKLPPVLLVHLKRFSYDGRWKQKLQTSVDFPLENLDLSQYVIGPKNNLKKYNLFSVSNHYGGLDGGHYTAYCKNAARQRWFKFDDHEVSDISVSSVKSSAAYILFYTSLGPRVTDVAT
Method in brief: as §1

Measured: log2 ratio of Biotin-Ahx-Ub-VS probe labelling

COc1cc(Cl)c(C)cc1NC(=O)CCl
inactive: USP42 -0.591 | USP46 -0.0884 | USP47 -0.965 | USP48 -0.36 | USP5 -0.267 | USP54 0.718 | USP7 -0.373 | USP8 -0.251
